Out of some 5,500 compounds screened, about 2,000 (36%) were called active. Inconclusive results (about 18%) are left out. Rule as the data show it: active = normalized growth mostly below about 0.91 (no sharp cut-off); inconclusive = no clear call, values can overlap the other calls; inactive = mostly above about 0.92. The list shows a part of the results.
Test: chemical genetic growth profiling, strain panel (AID 1159580);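 also: tested at 20 µM; growth read once vehicle control cultures reached saturation at 30 °C; 1 = growth at the plate median or of vehicle wells; lower values mean less growth of the strain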
Settings: growth OD

Measured: normalized growth

O=C(/C=C(\O)c1ccccc1)c1ccccc1O
active: S. cerevisiae deletion strains, locus YAL021C, strain ccr4, hits give low values 0.843 | S. cerevisiae deletion strains, locus YAL026C, strain drs2, hits give low values 0.775 | S. cerevisiae deletion strains, locus YAL030W, strain snc1, hits give low values 0.827 | S. cerevisiae deletion strains, locus YBL061C, strain skt5, hits give low values 0.776 | S. cerevisiae deletion strains, locus YBR009C, strain hhf1, hits give low values 0.667 | S. cerevisiae deletion strains, locus YBR023C, strain chs3, hits give low values 0.778 | S. cerevisiae deletion strains, locus YBR171W, strain sec66, hits give low values 0.807 | S. cerevisiae deletion strains, locus YBR229C, strain ROT2, hits give low values 0.778 | S. cerevisiae deletion strains, locus YBR231C, strain swc5, hits give low values 0.65 | S. cerevisiae deletion strains, locus YBR279W, strain paf1, hits give low values 0.865 | S. cerevisiae deletion strains, locus YCL011C, strain gbp2, hits give low values 0.681 | S. cerevisiae deletion strains, locus YCL016C, strain dcc1, hits give low values 0.836 | S. cerevisiae deletion strains, locus YCL029C, strain bik1, hits give low values 0.593 | S. cerevisiae deletion strains, locus YCL061C, strain MRC1, hits give low values 0.812 | S. cerevisiae deletion strains, locus YCL069W, strain vba3, hits give low values 0.843 | S. cerevisiae deletion strains, locus YCR088W, strain abp1, hits give low values 0.877 | S. cerevisiae deletion strains, locus YDL035C, strain GPR1, hits give low values 0.791 | S. cerevisiae deletion strains, locus YDL040C, strain nat1, hits give low values 0.918 | S. cerevisiae deletion strains, locus YDL074C, strain BRE1, hits give low values 0.28 | S. cerevisiae deletion strains, locus YDL101C, strain DUN1, hits give low values 0.595 | S. cerevisiae deletion strains, locus YDL134C, strain PPH21, hits give low values 0.827 | S. cerevisiae deletion strains, locus YDL185W, strain tfp1, hits give low values 0.817 | S. cerevisiae deletion strains, locus YDL192W, strain arf1, hits give low values 0.776 | S. cerevisiae deletion strains, locus YDR001C, strain nth1, hits give low values 0.903 | S. cerevisiae deletion strains, locus YDR069C, strain doa4, hits give low values 0.701 | S. cerevisiae deletion strains, locus YDR101C, strain arx1, hits give low values 0.665 | S. cerevisiae deletion strains, locus YDR137W, strain rgp1, hits give low values 0.402 | S. cerevisiae deletion strains, locus YDR159W, strain sac3, hits give low values 0.682 | S. cerevisiae deletion strains, locus YDR162C, strain NBP2, hits give low values 0.794 | S. cerevisiae deletion strains, locus YDR297W, strain sur2, hits give low values 0.856 | S. cerevisiae deletion strains, locus YDR318W, strain mcm21, hits give low values 0.844 | S. cerevisiae deletion strains, locus YDR334W, strain swr1, hits give low values 0.687 | S. cerevisiae deletion strains, locus YDR335W, strain msn5, hits give low values 0.857 | S. cerevisiae deletion strains, locus YDR388W, hits give low values 0.736 | S. cerevisiae deletion strains, locus YDR392W, strain spt3, hits give low values 0.71 | S. cerevisiae deletion strains, locus YDR502C, strain sam2, hits give low values 0.845 | S. cerevisiae deletion strains, locus YEL003W, strain gim4, hits give low values 0.709 | S. cerevisiae deletion strains, locus YEL037C, strain rad23, hits give low values 0.868 | S. cerevisiae deletion strains, locus YEL061C, strain CIN8 (second series), hits give low values 0.903 | S. cerevisiae deletion strains, locus YEL061C, strain CIN8, hits give low values 0.826 | S. cerevisiae deletion strains, locus YER015W, strain faa2, hits give low values 0.685 | S. cerevisiae deletion strains, locus YER016W, strain bim1, hits give low values 0.88 | S. cerevisiae deletion strains, locus YER110C, hits give low values 0.787 | S. cerevisiae deletion strains, locus YER111C, strain swi4, hits give low values 0.871 | S. cerevisiae deletion strains, locus YER155C, strain BEM2 (second series), hits give low values 0.755 | S. cerevisiae deletion strains, locus YER155C, strain BEM2, hits give low values 0.413 | S. cerevisiae deletion strains, locus YER167W, strain BCK2, hits give low values 0.554 | S. cerevisiae deletion strains, locus YFR010W, strain ubp6, hits give low values 0.766 | S. cerevisiae deletion strains, locus YGL086W, strain mad1, hits give low values 0.794 | S. cerevisiae deletion strains, locus YGL167C, strain pmr1, hits give low values 0.895 | S. cerevisiae deletion strains, locus YGL173C, strain kem1, hits give low values 0.779 | S. cerevisiae deletion strains, locus YGL227W, strain vid30, hits give low values 0.906 | S. cerevisiae deletion strains, locus YGL240W, strain doc1, hits give low values 0.758 | S. cerevisiae deletion strains, locus YGL248W, strain PDE1, hits give low values 0.491 | S. cerevisiae deletion strains, locus YGL253W, strain hxk2, hits give low values 0.543 | S. cerevisiae deletion strains, locus YGR135W, strain pre9, hits give low values 0.836 | S. cerevisiae deletion strains, locus YHR027C, strain rpn1, hits give low values 0.637 | S. cerevisiae deletion strains, locus YHR030C, strain SLT2, hits give low values 0.854 | S. cerevisiae deletion strains, locus YHR079C, strain IRE1 (second series), hits give low values 0.554 | S. cerevisiae deletion strains, locus YHR129C, strain ARP1, hits give low values 0.527 | S. cerevisiae deletion strains, locus YHR142W, strain chs7, hits give low values 0.648 | S. cerevisiae deletion strains, locus YHR200W, strain rpn10, hits give low values 0.863 | S. cerevisiae deletion strains, locus YIL066C, strain RNR3, hits give low values 0.696 | S. cerevisiae deletion strains, locus YIL073C, strain SPO22, hits give low values 0.301 | S. cerevisiae deletion strains, locus YIR030C, strain dcg1, hits give low values 0.592 | S. cerevisiae deletion strains, locus YJL092W, strain hpr5, hits give low values 0.87 | S. cerevisiae deletion strains, locus YJL095W, strain BCK1 (second series), hits give low values 0.741 | S. cerevisiae deletion strains, locus YJL095W, strain BCK1, hits give low values 0.254 | S. cerevisiae deletion strains, locus YJL129C, strain trk1, hits give low values 0.741 | S. cerevisiae deletion strains, locus YJL134W, strain LCB3, hits give low values 0.908 | S. cerevisiae deletion strains, locus YJL154C, strain vps35, hits give low values 0.918 | S. cerevisiae deletion strains, locus YJL164C, strain tpk1, hits give low values 0.695 | S. cerevisiae deletion strains, locus YJL166W, strain qcr8, hits give low values 0.546 | S. cerevisiae deletion strains, locus YJL187C, strain SWE1 (second series), hits give low values 0.456 | S. cerevisiae deletion strains, locus YJL187C, strain SWE1, hits give low values 0.785 | S. cerevisiae deletion strains, locus YKL009W, strain mrt4, hits give low values 0.78 | S. cerevisiae deletion strains, locus YKL160W, strain elf1, hits give low values 0.823 | S. cerevisiae deletion strains, locus YKL190W, strain CNB1, hits give low values 0.902 | S. cerevisiae deletion strains, locus YKR001C, strain vps1, hits give low values 0.73 | S. cerevisiae deletion strains, locus YKR026C, strain gcn3, hits give low values 0.895 | S. cerevisiae deletion strains, locus YKR091W, strain srl3, hits give low values 0.904 | S. cerevisiae deletion strains, locus YLL001W, strain dnm1, hits give low values 0.769 | S. cerevisiae deletion strains, locus YLL026W, hits give low values 0.864 | S. cerevisiae deletion strains, locus YLL041C, strain sdh2, hits give low values 0.869 | S. cerevisiae deletion strains, locus YLR027C, strain aat2, hits give low values 0.685 | S. cerevisiae deletion strains, locus YLR039C, strain RIC1, hits give low values 0.137 | S. cerevisiae deletion strains, locus YLR058C, strain SHM2, hits give low values 0.442 | S. cerevisiae deletion strains, locus YLR221C, strain rsa3, hits give low values 0.601 | S. cerevisiae deletion strains, locus YLR258W, strain gsy2, hits give low values 0.818 | S. cerevisiae deletion strains, locus YLR262C, strain YPT6 (second series), hits give low values 0.391 | S. cerevisiae deletion strains, locus YLR262C, strain YPT6, hits give low values 0.463 | S. cerevisiae deletion strains, locus YLR268W, strain sec22, hits give low values 0.836 | S. cerevisiae deletion strains, locus YLR320W, strain mms22, hits give low values 0.767 | S. cerevisiae deletion strains, locus YLR342W, strain FKS1, hits give low values 0.903 | S. cerevisiae deletion strains, locus YLR357W, strain rsc2, hits give low values 0.785 | S. cerevisiae deletion strains, locus YLR370C, strain arc18, hits give low values 0.864 | S. cerevisiae deletion strains, locus YLR371W, strain rom2, hits give low values 0.801 | S. cerevisiae deletion strains, locus YLR418C, strain cdc73, hits give low values 0.64 | S. cerevisiae deletion strains, locus YML016C, strain PPZ1, hits give low values 0.633 | S. cerevisiae deletion strains, locus YML032C, strain rad52, hits give low values 0.453 | S. cerevisiae deletion strains, locus YML120C, strain ndi1, hits give low values 0.589 | S. cerevisiae deletion strains, locus YML124C, strain tub3, hits give low values 0.901 | S. cerevisiae deletion strains, locus YMR058W, strain fet3, hits give low values 0.21 | S. cerevisiae deletion strains, locus YMR129W, hits give low values 0.847 | S. cerevisiae deletion strains, locus YMR205C, strain PFK2, hits give low values 0.613 | S. cerevisiae deletion strains, locus YMR223W, strain ubp8, hits give low values 0.826 | S. cerevisiae deletion strains, locus YMR231W, strain pep5, hits give low values 0.083 | S. cerevisiae deletion strains, locus YMR307W, strain GAS1, hits give low values 0.523 | S. cerevisiae deletion strains, locus YNL071W, strain lat1, hits give low values 0.581 | S. cerevisiae deletion strains, locus YNL153C, strain GIM3, hits give low values 0.582 | S. cerevisiae deletion strains, locus YNL209W, strain ssb2, hits give low values 0.648 | S. cerevisiae deletion strains, locus YNL233W, strain BNI4, hits give low values 0.707 | S. cerevisiae deletion strains, locus YNL322C, strain KRE1 (second series), hits give low values 0.789 | S. cerevisiae deletion strains, locus YNR049C, strain mso1, hits give low values 0.892 | S. cerevisiae deletion strains, locus YNR052C, strain pop2, hits give low values 0.556 | S. cerevisiae deletion strains, locus YOL147C, strain pex11, hits give low values 0.531 | S. cerevisiae deletion strains, locus YOR001W, strain rrp6, hits give low values 0.733 | S. cerevisiae deletion strains, locus YOR069W, strain VPS5, hits give low values 0.719 | S. cerevisiae deletion strains, locus YOR070C, strain gyp1, hits give low values 0.921 | S. cerevisiae deletion strains, locus YOR083W, strain WHI5, hits give low values 0.745 | S. cerevisiae deletion strains, locus YOR106W, strain vam3, hits give low values 0.0896 | S. cerevisiae deletion strains, locus YOR144C, strain elg1, hits give low values 0.724 | S. cerevisiae deletion strains, locus YOR184W, strain ser1, hits give low values 0.703 | S. cerevisiae deletion strains, locus YOR265W, strain rbl2, hits give low values 0.849 | S. cerevisiae deletion strains, locus YOR270C, strain vph1, hits give low values 0.607 | S. cerevisiae deletion strains, locus YOR290C, strain snf2, hits give low values 0.676 | S. cerevisiae deletion strains, locus YPL051W, strain arl3, hits give low values 0.568 | S. cerevisiae deletion strains, locus YPL078C, strain atp4, hits give low values 0.795 | S. cerevisiae deletion strains, locus YPL240C, strain hsp82, hits give low values 0.78 | S. cerevisiae deletion strains, locus YPL241C, strain CIN2, hits give low values 0.928 | S. cerevisiae deletion strains, locus YPR163C, strain tif3, hits give low values 0.755 | S. cerevisiae deletion strains, locus YPR167C, strain met16, hits give low values 0.852 | S. cerevisiae deletion strains, strain wtn01, hits give low values 0.843 | S. cerevisiae strains, strain wild type, hits give low values 0.545
inactive: S. cerevisiae deletion strains, locus YBR021W, strain FUR4, hits give low values 0.939 | S. cerevisiae deletion strains, locus YDL005C, strain med2, hits give low values 0.941 | S. cerevisiae deletion strains, locus YDR195W, strain ref2 1.06 | S. cerevisiae deletion strains, locus YGL078C, strain dbp3, hits give low values 0.986 | S. cerevisiae deletion strains, locus YGR078C, strain PAC10, hits give low values 0.914 | S. cerevisiae deletion strains, locus YGR252W, strain gcn5, hits give low values 0.872 | S. cerevisiae deletion strains, locus YHR013C, strain ard1, hits give low values 0.865 | S. cerevisiae deletion strains, locus YHR094C, strain hxt1, hits give low values 0.935 | S. cerevisiae deletion strains, locus YIL125W, strain kgd1, hits give low values 0.98 | S. cerevisiae deletion strains, locus YJL115W, strain asf1, hits give low values 0.94 | S. cerevisiae deletion strains, locus YJL168C, strain set2, hits give low values 0.958 | S. cerevisiae deletion strains, locus YKL068W, hits give low values 0.969 | S. cerevisiae deletion strains, locus YKL085W, strain MDH1 (second series), hits give low values 0.963 | S. cerevisiae deletion strains, locus YKL085W, strain MDH1, hits give low values 0.963 | S. cerevisiae deletion strains, locus YLR102C, strain apc9, hits give low values 0.997 | S. cerevisiae deletion strains, locus YLR342W, strain FKS1 (second series), hits give low values 0.849 | S. cerevisiae deletion strains, locus YLR384C, strain iki3, hits give low values 0.92 | S. cerevisiae deletion strains, locus YMR078C, strain ctf18, hits give low values 0.948 | S. cerevisiae deletion strains, locus YMR125W, strain sto1, hits give low values 0.991 | S. cerevisiae deletion strains, locus YNL067W, strain RPL9B, hits give low values 0.929 | S. cerevisiae deletion strains, locus YNL128W, strain TEP1, hits give low values 0.855 | S. cerevisiae deletion strains, locus YNL248C, strain rpa49, hits give low values 0.91 | S. cerevisiae deletion strains, locus YNL250W, strain rad50, hits give low values 0.97 | S. cerevisiae deletion strains, locus YNL271C, strain bni1, hits give low values 0.951 | S. cerevisiae deletion strains, locus YNL298W, strain CLA4, hits give low values 0.926 | S. cerevisiae deletion strains, locus YNL307C, strain MCK1, hits give low values 0.928 | S. cerevisiae deletion strains, locus YOL012C, strain htz1 0.3 | S. cerevisiae deletion strains, locus YOR061W, strain CKA2, hits give low values 0.93 | S. cerevisiae deletion strains, locus YOR080W, strain dia2, hits give low values 0.929 | S. cerevisiae deletion strains, locus YOR136W, strain idh2, hits give low values 0.939 | S. cerevisiae deletion strains, locus YOR316C, strain cot1, hits give low values 0.941 | S. cerevisiae deletion strains, locus YPL106C, strain sse1, hits give low values 0.933 | S. cerevisiae deletion strains, locus YPR119W, strain clb2, hits give low values 0.951 | S. cerevisiae deletion strains, locus YPR141C, strain kar3, hits give low values 0.967

From PubChem BioAssay AID1159580 (chemical genetic matrix, 2015)
